Assay outcomes: PubChem, several laboratories
EP2 antag = EP2 receptor (human) inhibition. C6 glioma cells expressing human EP2, cAMP TR-FRET; cells stimulated with saturating PGE2. inhibition, % at 25 µM. hit rate 0.52% among 260,000. AID 1422;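 active = percent inhibition above 40 after rounding to a whole number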;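 note: rat C6 glioma host cells with rolipram phosphodiesterase inhibitor present; the protocol text gives 20 µM as final concentration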
Target sequence (P43116 whole entry, looked up): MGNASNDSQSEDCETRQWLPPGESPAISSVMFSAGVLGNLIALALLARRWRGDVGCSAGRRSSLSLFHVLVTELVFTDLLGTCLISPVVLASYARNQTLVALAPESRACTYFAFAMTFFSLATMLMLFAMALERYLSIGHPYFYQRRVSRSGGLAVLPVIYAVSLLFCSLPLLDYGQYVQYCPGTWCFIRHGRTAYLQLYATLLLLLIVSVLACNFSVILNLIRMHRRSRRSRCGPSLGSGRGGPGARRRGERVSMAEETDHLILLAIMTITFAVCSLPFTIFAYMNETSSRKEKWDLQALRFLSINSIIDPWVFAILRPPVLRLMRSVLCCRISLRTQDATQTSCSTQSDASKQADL
S1P3 antag = blocks the human S1P3 receptor. Q99500. CHO S1P3 NFAT-BLA reporter, FRET fluorescence, antagonist mode. inhibition, % at 4.98 µM. hit rate 0.27% among 170,000;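 active = inhibition above the plate cutoff, the mean inhibition of test wells on that plate plus 3 SD, cut at about 28% in these data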;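 note: cells challenged with S1P at its EC80 of 0.8 µM; blue over green emission ratio from cleaved BLA substrate after 4 h stimulation; 0% = S1P-stimulated wells and 100% = unstimulated DMSO-only wells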
S1P4 agonist = human S1P4 receptor agonism | O95977 | activation, % at 4.98 µM | S1P4-expressing cell line, agonist reporter assay | AID 1509 | hit rate 0.35% among 220,000; in the data active = activation above about 11%;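 note: 0% = DMSO vehicle and 100% = reference agonist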
S1P4 antag = antagonists of human S1P4 receptor. O95977. S1P4-expressing cells, antagonist mode, reporter read-out. inhibition, % at 4.98 µM. hit rate 0.26% among 220,000; in the data active = inhibition above about 29%;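 note: 0% = wells stimulated with agonist and 100% = vehicle wells without agonist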
EP2 mod = modulates human prostaglandin E2 receptor EP2 signaling. induction, % at 25 µM. hit rate 0.83% among 260,000. AID 940. P43116. EP2-expressing cells, cAMP HTRF FRET, PGE2 co-stimulation;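 active = compounds whose cAMP rise, as percent of the full-agonist control response, exceeds 60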;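 note: rat C6 glioma line stably carrying human EP2 under a CMV promoter; the protocol text gives 20 µM as final concentration; 100% = response of wells given 1 µM PGE2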
Numbers without * were called inactive; / = no result shown. Rows were chosen to be rich in hits. Some 1.9% of all compounds tested hit in one or more screens of this group.

SMILES	EP2 antag	S1P3 antag	S1P4 agonist	S1P4 antag	EP2 mod
CCC(C)(C)n1nnnc1C(C(C)C)N(Cc1ccco1)Cc1cc2cc3c(cc2[nH]c1=O)OCO3 (centres undefined)	7.9	/	1.2	19.4	55.8
CCc1cc2cc3c(cc2nc1SCC(=O)NCc1ccccc1)OCO3	17.1	/	/	/	81.1*
CC1CC(=O)c2c(cc3c(-c4c(O)cc(O)c5c(O)c6c(cc45)OC(C)CC6=O)c(O)cc(O)c3c2O)O1 (centres undefined)	76.8*	3.2	0.9	7.6	-17.4
O=c1c2ccccc2nc(-c2cccs2)n1-c1cccc2ccccc12	10.4	-4.6	1.7	-19.4	62.4*
CO[C@@H]1/C=C\O[C@]2(C)Oc3c(C)c(O)c4c(O)c(cc(O)c4c3C2=O)NC(=O)C(C)=C/C=C\[C@H](C)[C@@H](O)[C@H](C)[C@H](O)[C@H](C)[C@H](OC(C)=O)[C@@H]1C	44.6*	/	/	/	37.8
Cc1cc(C)c2[nH]c(=O)c(CN(Cc3ccco3)C(c3nnnn3C(C)(C)C)C(C)C)cc2c1 (centres undefined)	14.7	/	/	/	69.6*
Nc1c(S(=O)(=O)O)cc(S(=O)(=O)O)c2ccc(N=Nc3ccccc3)c(O)c12	52.1*	/	/	/	1.1
CCc1ccccc1N(CC(=O)Nc1cccnc1)S(C)(=O)=O	2.5	/	/	/	-11.3
C=CCOc1nc(-c2ccccc2Cl)nc2ccccc12	6.3	-3.7	1.2	9.7	63.2*
N#Cc1cc2c(nc1SCc1ccccc1)CCC2	42.2*	/	-1.3	-7.3	39.6
COc1ccccc1NC(=O)CSc1nc(C2CCCCC2)nc2ccccc12	5.7	/	/	/	78.6*
Cc1ccc(C(C(=O)NC2CCCCC2)N(Cc2ccco2)C(=O)Cc2cccs2)cc1 (centres undefined)	8.6	/	/	/	61.5*
CCn1c(CSc2nc(C)cc(C)n2)nnc1SCC(=O)c1ccc(OC)cc1	12.7	/	/	/	-7.4
CC(=O)Nc1ccc(S(=O)(=O)N(Cc2ccccc2)c2ccccc2F)cc1	7.3	-3.1	0.9	-8.7	64.2*
CCCC(c1nnnn1C(C)(C)CC)N(Cc1ccco1)Cc1cc2cc(C)c(C)cc2[nH]c1=O (centres undefined)	30.6	/	/	/	66.3*
O=C1CN=C(Nc2ccccc2)N1c1ccc2c(c1)OCCO2	12.5	/	/	/	-5.6
Cc1cc2ccccc2n2c(=O)n(CC(=O)N(C)C3CCCCC3)nc12	8.1	/	/	/	-22.0
N#Cc1c(Cl)nc(SCc2ccccc2)nc1-c1ccccc1	60.9*	/	1.5	4.8	16.1
COC(=O)c1ccc(CSc2nc3c(cnn3-c3ccc(C)c(C)c3)c(=O)[nH]2)o1	9.7	8.7	-0.6	-1.3	64.6*
CC12c3ccccc3C(c3ccccc31)C1C(=O)NC(=O)C12 (centres undefined)	9.6	/	/	/	21.5
CCOc1ccc(-c2nc(C(N)=O)c3[nH]c(=O)n(C4CCCCC4)c3n2)cc1	/	/	/	/	-10.9
CCCCC[C@H](O)/C=C/C1=C(CCCCCCC(=O)O)C(=O)CC1	26.8	0.2	2.9	-1.8	88.6*
CCOc1cc(C2/C(=C(/O)c3cc(C)ccc3C)C(=O)C(=O)N2CCOC)ccc1O (centres undefined)	15.8	/	/	/	13.2
COc1ccc(CC(=O)N2CCCC(c3ncncc3-c3cc(C)no3)C2)cc1 (centres undefined)	/	/	/	/	25.3
CCCOC(=O)Nc1nc2ccccc2o1	7.3	-11.7	-0.7	-9.4	-4.6
SMILES	EP2 antag	S1P3 antag	S1P4 agonist	S1P4 antag	EP2 mod
c1ccc2c(NCCCN3CCOCC3)c3ccccc3nc2c1	7.8	-13.2	11.5*	-31.9	-28.2
COC(=O)C1=C(N)Oc2cc(C)n(C)c(=O)c2C1c1ccc(Cl)cc1 (centres undefined)	5.8	70.7*	-2.1	-8.5	4.0
COCCN1CCN(CC2(c3ccc(Cl)cc3)CC2)CC1	7.5	/	/	/	-24.9
O=[N+]([O-])c1ccc(NC(=S)NCCc2ccc(Cl)cc2)cc1	73.8*	/	-0.4	5.1	-18.2
CC(=O)Oc1ccc2c(c1)CCC1C2CC[C@@]2(C)C1CC[C@@H]2OC(C)=O (some centres undefined)	15.7	/	/	/	34.0
O=C(N=c1ccn(-c2nc3ccccc3nc2NS(=O)(=O)c2ccc(Cl)cc2)cc1)c1cccs1	47.9*	-9.4	0.1	-2.7	20.7
CC(C)OC(=O)c1c(-c2ccc(C(C)C)cc2)csc1NC(=O)C1CCCO1 (centres undefined)	13.3	/	1.6	2.2	63.0*
C(=N\Nc1nc(-c2ccccn2)nc2ccccc12)/c1ccccc1	11.4	-5.4	-0.4	11.4	68.7*
CSc1ccc(NC(=O)NCCCNc2nc3cc(C)cc(C)c3cc2C#N)cc1	3.1	/	/	/	10.9
C=CS(=O)(=O)c1ccc(Oc2ccc(S(=O)(=O)C=C)cc2)cc1	72.1*	99.5*	-2.1	25.6	-61.1
CCc1nn(CC(=O)NCc2ccccc2OC)c(=O)c2cc3sc(C)cc3n12	/	/	/	/	37.3
Clc1ccc2c(N3CCC(CCC4CCN(c5ncnc6cc(Cl)ccc56)CC4)CC3)ncnc2c1	52.1*	/	/	/	15.4
Cc1ccc(C(C(=O)NC2CCCCC2)N(Cc2cccs2)C(=O)c2ccco2)cc1 (centres undefined)	15.3	/	/	/	49.6
CN(C(=O)COc1ccccc1C(=O)NCCOc1ccccc1)c1ccccc1	89.5*	15.6	2.1	-2.1	-67.4
COc1ccccc1NC(=O)C(NC(=O)OC(C)(C)C)C(C)OCc1ccccc1 (centres undefined)	3.6	/	1.6	-19.5	62.8*
CC(=O)SC(C[N+](=O)[O-])c1cn(C(C)=O)c2ccccc12 (centres undefined)	80.9*	/	1.0	4.9	-9.1
Cc1ccc(Cn2c(SCC(=O)Nc3ccc4c(c3)OCO4)nc3c2c(=O)n(C)c(=O)n3C)cc1	11.6	/	/	/	16.8
O=C(c1cc(COc2ccc3ncccc3c2)on1)N1CCCCCC1	10.1	6.1	0.7	-4.3	-39.0
CCOC(=O)c1cc(OC(=O)c2cccc([N+](=O)[O-])c2)n(-c2ccccc2)n1	8.3	/	-0.4	-9.9	16.5
CCn1c(COc2ccc(Cl)cc2)nnc1SCC(=O)Nc1ccc(OC)cc1	17.3	/	/	/	-1.6
C/C(=N\Nc1nc(N2CCCCC2)nc(N2CCOCC2)n1)c1ccccc1O	10.2	13.4	-0.3	7.8	64.4*
CCn1c2cc(C)oc2c2cnn(Cc3ccccc3C(F)(F)F)c(=O)c21	/	/	/	/	81.2*
CCOC(=O)CSc1nc(C2CCCCC2)nc2ccccc12	9.6	/	/	/	65.5*
CN(C)c1nc(N)nc(-c2nc3ccccc3s2)n1	5.3	60.1*	1.1	-4.5	-21.6
N#Cc1cc2ccccc2nc1SCC(=O)Nc1ccccc1	17.4	/	/	/	14.8
CCC1Oc2nc3ccccc3cc2CN(Cc2ccc(C)o2)C1=O (centres undefined)	3.9	/	/	/	-37.1
Cc1nnc(SCCn2c(N3CCCCC3)nc3c2c(=O)n(C)c(=O)n3C)s1	5.3	-42.5	0.2	-5.5	/
